Records with an inconclusive call do not appear. Calls of active or inactive are those of the source. Rule for the calls: active = hit-call score of the fitted dose curve at least 0.9, where 1 is the maximum; inconclusive = response in the unintended direction; inactive = score below 0.9.
How the values were obtained:
[1] = target: Cellular tumor antigen p53 (Homo sapiens) (UniProt P04637); test: TOX21_p53_BLA_p2_ratio: Tox21 HCT-116 p53 Agonism Beta-lactamase Assay, Ratio, Phase 2 (AID 2283592)
Summary of the method: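 Read-out is the blue/green (460/530 nm, 405 nm excitation) ratio after 2 h CCF4-AM loading, fitted as gain versus DMSO. Compounds, pinned at 217-fold dilution from DMSO stocks, stayed 16 h on HCT-116 beta-lactamase reporter cells seeded 5 h earlier.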

[2] = target: Cellular tumor antigen p53 (Homo sapiens) (UniProt P04637); test: TOX21_p53_BLA_p3_ratio: Tox21 HCT-116 p53 Agonism Beta-lactamase Assay, Ratio, Phase 3 (AID 2283596)
Summary of the method: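 Cells were seeded at 4000/well, rested 5 h at 37C, then dosed with DMSO compound solutions (217-fold dilution) for 16 h. CCF4-AM substrate was loaded for 2 h at room temperature, and the 460/530 nm emission ratio was fitted for gain of signal versus DMSO.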

[3] = TOX21_p53_BLA_p4_viability: Viability Assessment in the Tox21 HCT-116 p53 Agonism Beta-lactamase Assay, Phase 4 (AID 2283597);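 note: hits lower the luminescence signal meaning cytotoxicity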
Summary of the method: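 Cytotoxicity as reduced cellular ATP (CellTiter-Glo luminescence, 30 min room temperature), measured in the same wells following the CCF4 FRET p53 reading. Human HCT-116 cells received compounds in DMSO (217-fold dilution) for 16 h.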

[4] = TOX21_p53_BLA_p3_viability: Viability Assessment in the Tox21 HCT-116 p53 Agonism Beta-lactamase Assay, Phase 3 (AID 2283593);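 note: cells exposed to compound for 16 h before reading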
Summary of the method: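 HCT-116 cells (4000/well) rested 5 h at 37C, then got DMSO compounds by pin tool (217-fold dilution) for 16 h at 37C, 5% CO2. After the bla read, CellTiter-Glo was added and luminescence read at 30 min, room temperature.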

[5] = TOX21_p53_BLA_p5_viability: Viability Assessment in the Tox21 HCT-116 p53 Agonism Beta-lactamase Assay, Phase 5 (AID 2283600)
Summary of the method: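 Viability came from CellTiter-Glo ATP luminescence, read after 30 min at room temperature. Before this, HCT-116 p53-bla cells (4000/well) had 16 hours of compound exposure at 37C, with DMSO stocks diluted 217-fold on transfer.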

[6] = target: Cellular tumor antigen p53 (Homo sapiens) (UniProt P04637); test: TOX21_p53_BLA_p4_ratio: Tox21 HCT-116 p53 Agonism Beta-lactamase Assay, Ratio, Phase 4 (AID 2283601)
Summary of the method: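 HCT116 cells carrying an inducible beta-lactamase reporter were plated at 4000 cells/well, rested 5 h, then exposed to compounds in DMSO (217-fold dilution) for 16 h at 37C. CCF4-AM substrate was loaded 2 h at room temperature; 460/530 nm emission ratio scored gain-of-signal versus DMSO.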

[7] = target: Cellular tumor antigen p53 (Homo sapiens) (UniProt P04637); test: TOX21_p53_BLA_p5_ratio: Tox21 HCT-116 p53 Agonism Beta-lactamase Assay, Ratio, Phase 5 (AID 2283599)
Summary of the method: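 HCT-116 cells carrying a p53-inducible beta-lactamase reporter were seeded at 4000 cells/well and dosed after 5 h with compound in DMSO (217-fold dilution). After 16 h at 37C, CCF4-AM substrate was added for 2 h, and the 460/530 nm emission ratio was scored as gain-of-signal versus DMSO.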

Cellular tumor antigen p53 (Homo sapiens), sequence (P04637 whole entry, looked up): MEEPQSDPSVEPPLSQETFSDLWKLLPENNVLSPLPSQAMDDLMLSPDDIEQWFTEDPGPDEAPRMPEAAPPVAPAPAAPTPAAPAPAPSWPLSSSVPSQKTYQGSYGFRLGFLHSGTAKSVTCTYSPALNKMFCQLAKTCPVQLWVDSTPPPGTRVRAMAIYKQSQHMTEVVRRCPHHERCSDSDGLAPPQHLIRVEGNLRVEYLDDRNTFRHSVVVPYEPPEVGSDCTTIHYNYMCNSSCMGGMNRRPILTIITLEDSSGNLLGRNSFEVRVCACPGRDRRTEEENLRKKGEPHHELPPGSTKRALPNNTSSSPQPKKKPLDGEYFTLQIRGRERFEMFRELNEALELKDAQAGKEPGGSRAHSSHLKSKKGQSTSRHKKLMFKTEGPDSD

**Q.** For `CC(C(=O)O)c1ccc(C(=O)c2cccs2)cc1` (centres undefined), which outcome [1] is on record?
**A.** inactive

**Q.** And the outcome [2]?
**A.** inactive

**Q.** What about the outcome [3] of the same compound?
**A.** inactive

**Q.** For `COc1ccc(-c2cc(=O)c3c(O)cc(O[C@@H]4O[C@H](CO[C@@H]5O[C@@H](C)[C@H](O)[C@@H](O)[C@H]5O)[C@@H](O)[C@H](O)[C@H]4O)cc3o2)cc1O`, which outcome [1] is on record?
**A.** inactive

**Q.** What about the outcome [4] of the same compound?
**A.** inactive

**Q.** And the outcome [5]?
**A.** inactive

**Q.** And the outcome [6]?
**A.** inactive

**Q.** With `CN1CCN(c2cc3c(cc2F)c(=O)c(C(=O)O)cn3-c2ccc(F)cc2)CC1` as the compound, how does the outcome [1] read?
**A.** inactive

**Q.** What about the outcome [4] of the same compound?
**A.** inactive

**Q.** And the outcome [5]?
**A.** inactive

**Q.** And the outcome [6]?
**A.** inactive

**Q.** Which results are given for `NCCCC(=O)O`?
**A.** outcome [1]: inactive; outcome [2]: inactive; outcome [3]: inactive

**Q.** With `COC(C)OC` as the compound, how does the outcome [1] read?
**A.** inactive

**Q.** What about the outcome [4] of the same compound?
**A.** inactive

**Q.** What about the outcome [5] of the same compound?
**A.** inactive

**Q.** What about the outcome [6] of the same compound?
**A.** inactive

**Q.** For `C[C@]12CC[C@@H]3c4ccc(O)cc4CC[C@H]3[C@@H]1CC[C@@H]2OP(=O)(O)O`, which outcome [1] is on record?
**A.** inactive

**Q.** And the outcome [2]?
**A.** inactive

**Q.** And the outcome [3]?
**A.** inactive

**Q.** For `C=CC(C)CCC=C(C)C` (centres undefined), which outcome [1] is on record?
**A.** inactive

**Q.** What about the outcome [4] of the same compound?
**A.** inactive

**Q.** What about the outcome [5] of the same compound?
**A.** inactive

**Q.** What about the outcome [6] of the same compound?
**A.** inactive

**Q.** Which results are given for `Nc1nc(N)nc(-c2cc(Cl)ccc2Cl)n1`?
**A.** outcome [1]: inactive; outcome [2]: inactive

**Q.** Which outcome [1] does the source give for `O=S1OCCO1` here?
**A.** inactive

**Q.** What about the outcome [2] of the same compound?
**A.** inactive

**Q.** What does the source list for `Nc1cc(C(=O)O)c(O)c(S(=O)(=O)O)c1`?
**A.** outcome [1]: inactive; outcome [4]: inactive; outcome [5]: inactive

**Q.** Which outcome [1] does the source give for `CCN(CC)CCC(=O)N1c2ccccc2Sc2ccc(C(F)(F)F)cc21` here?
**A.** inactive

**Q.** What about the outcome [2] of the same compound?
**A.** inactive

**Q.** And the outcome [3]?
**A.** inactive

**Q.** And the outcome [7]?
**A.** inactive

**Q.** Which results are given for `OC[C@H]1O[C@@H](OCCc2ccc(O)cc2)[C@H](O)[C@@H](O)[C@@H]1O`?
**A.** outcome [1]: inactive; outcome [4]: inactive; outcome [5]: inactive; outcome [6]: inactive

**Q.** With `C=CC[N+]1([C@H]2C[C@H]3[C@@H]4CC[C@H]5C[C@H](O)[C@@H](N6CCOCC6)C[C@]5(C)[C@H]4CC[C@]3(C)[C@H]2OC(C)=O)CCCC1` as the compound, how does the outcome [1] read?
**A.** inactive

**Q.** What about the outcome [2] of the same compound?
**A.** inactive

**Q.** And the outcome [3]?
**A.** inactive

**Q.** For `O=C1c2ccccc2C(=O)C1c1ccc(F)cc1`, which outcome [1] is on record?
**A.** inactive

**Q.** And the outcome [2]?
**A.** inactive

**Q.** And the outcome [3]?
**A.** inactive

**Q.** What about the outcome [7] of the same compound?
**A.** inactive

**Q.** With `Cc1c(N=C=O)cccc1N=C=O` as the compound, how does the outcome [1] read?
**A.** inactive

**Q.** What about the outcome [2] of the same compound?
**A.** inactive

**Q.** And the outcome [3]?
**A.** inactive

**Q.** With `CC(=O)N[C@@H](Cc1ccc(O)cc1)C(=O)O` as the compound, how does the outcome [1] read?
**A.** inactive

**Q.** And the outcome [2]?
**A.** inactive

**Q.** What about the outcome [3] of the same compound?
**A.** inactive

**Q.** What about the outcome [7] of the same compound?
**A.** inactive

**Q.** With `CCN(CC)CC(=O)Nc1c(C)cccc1C` as the compound, how does the outcome [1] read?
**A.** inactive

**Q.** What about the outcome [4] of the same compound?
**A.** inactive

**Q.** And the outcome [6]?
**A.** inactive

**Q.** What does the source list for `N#CSc1ccc(N)c([N+](=O)[O-])c1`?
**A.** outcome [1]: inactive; outcome [2]: inactive; outcome [3]: inactive; outcome [7]: inactive

**Q.** With `CCC(O)c1ccccc1` (centres undefined) as the compound, how does the outcome [1] read?
**A.** inactive

**Q.** And the outcome [4]?
**A.** inactive

**Q.** And the outcome [5]?
**A.** inactive

**Q.** And the outcome [6]?
**A.** inactive

**Q.** Which results are given for `Cc1ccnc2ccccc12`?
**A.** outcome [1]: inactive; outcome [2]: inactive

**Q.** Which outcome [1] does the source give for `CCC(=O)Nc1ccc(O)cc1` here?
**A.** inactive

**Q.** What about the outcome [4] of the same compound?
**A.** inactive

**Q.** And the outcome [6]?
**A.** inactive

**Q.** With `Cc1cccc(C)c1OCC(C)N` (centres undefined) as the compound, how does the outcome [1] read?
**A.** inactive

**Q.** What about the outcome [2] of the same compound?
**A.** inactive

**Q.** What does the source list for `C[Se]CCC(N)C(=O)O` (centres undefined)?
**A.** outcome [1]: inactive; outcome [2]: inactive; outcome [3]: inactive

**Q.** Which results are given for `CS(=O)(=O)c1ccc([C@@H](O)[C@@H](COC(=O)CN)NC(=O)C(Cl)Cl)cc1`?
**A.** outcome [1]: inactive; outcome [2]: inactive; outcome [3]: inactive

**Q.** Which results are given for `O=C(N=NC(=O)OCc1ccccc1)OCc1ccccc1`?
**A.** outcome [1]: inactive; outcome [2]: inactive; outcome [3]: inactive; outcome [7]: inactive; outcome [6]: inactive

**Q.** For `O=C[O][Al]([O]C=O)[O]C=O`, which outcome [1] is on record?
**A.** inactive

**Q.** What about the outcome [2] of the same compound?
**A.** inactive

**Q.** What about the outcome [3] of the same compound?
**A.** inactive

**Q.** What about the outcome [7] of the same compound?
**A.** inactive

**Q.** And the outcome [5]?
**A.** inactive

**Q.** What about the outcome [6] of the same compound?
**A.** inactive

**Q.** Which outcome [1] does the source give for `NC(=O)Nc1nc2ccccc2[nH]1` here?
**A.** inactive

**Q.** What about the outcome [2] of the same compound?
**A.** inactive

**Q.** And the outcome [3]?
**A.** inactive

**Q.** And the outcome [7]?
**A.** inactive

**Q.** And the outcome [5]?
**A.** inactive

**Q.** And the outcome [6]?
**A.** inactive

**Q.** Which results are given for `NC1=NCC2c3ccccc3Cc3ccccc3N12` (centres undefined)?
**A.** outcome [1]: inactive; outcome [2]: inactive; outcome [3]: inactive; outcome [7]: inactive; outcome [6]: inactive

**Q.** What does the source list for `CCC(CO)(CO)CO`?
**A.** outcome [1]: inactive; outcome [2]: inactive; outcome [3]: inactive; outcome [7]: inactive; outcome [5]: inactive

**Q.** Which results are given for `NS(=O)(=O)c1ccc(C(=O)O)cc1`?
**A.** outcome [1]: inactive; outcome [2]: inactive; outcome [3]: inactive; outcome [7]: inactive; outcome [5]: inactive; outcome [6]: inactive

**Q.** With `Cc1ccnc2c1NC(=O)c1cccnc1N2C1CC1` as the compound, how does the outcome [1] read?
**A.** inactive

**Q.** What about the outcome [2] of the same compound?
**A.** inactive

**Q.** What about the outcome [3] of the same compound?
**A.** inactive

**Q.** What about the outcome [7] of the same compound?
**A.** inactive

**Q.** What about the outcome [5] of the same compound?
**A.** inactive

**Q.** And the outcome [6]?
**A.** inactive

**Q.** What does the source list for `CC(=O)Oc1cc(C(F)(F)F)ccc1C(=O)O`?
**A.** outcome [1]: inactive; outcome [2]: inactive; outcome [3]: inactive; outcome [7]: inactive; outcome [5]: inactive; outcome [6]: inactive

**Q.** For `O=C(C(=O)c1ccco1)c1ccco1`, which outcome [1] is on record?
**A.** inactive

**Q.** What about the outcome [2] of the same compound?
**A.** inactive

**Q.** And the outcome [3]?
**A.** inactive

**Q.** And the outcome [7]?
**A.** inactive

**Q.** What about the outcome [5] of the same compound?
**A.** inactive

**Q.** With `CC(C)C(=O)O` as the compound, how does the outcome [1] read?
**A.** inactive

**Q.** And the outcome [2]?
**A.** inactive

**Q.** What about the outcome [3] of the same compound?
**A.** inactive

**Q.** What about the outcome [7] of the same compound?
**A.** inactive

**Q.** And the outcome [5]?
**A.** inactive

**Q.** For `CN1CCN(c2c(F)cc3c(=O)c(C(=O)O)cn4c3c2OCN4C)CC1`, which outcome [1] is on record?
**A.** inactive

**Q.** What about the outcome [2] of the same compound?
**A.** inactive

**Q.** What about the outcome [3] of the same compound?
**A.** inactive

**Q.** And the outcome [7]?
**A.** inactive

**Q.** With `C=N[C@@H](C(=O)N[C@@H]1C(=O)N2[C@@H]1SC(C)(C)[C@@H]2C(=O)O)c1ccccc1` as the compound, how does the outcome [1] read?
**A.** inactive

**Q.** And the outcome [2]?
**A.** inactive

**Q.** What about the outcome [3] of the same compound?
**A.** inactive

**Q.** What about the outcome [7] of the same compound?
**A.** inactive

**Q.** What about the outcome [5] of the same compound?
**A.** inactive

**Q.** What about the outcome [6] of the same compound?
**A.** inactive

**Q.** Which results are given for `Cc1ccc(N(CC2=NCCN2)c2cccc(O)c2)cc1`?
**A.** AC50 [1]: 31 µM (active); outcome [2]: inactive; outcome [3]: inactive; outcome [7]: inactive; AC50 [6]: 30.4 µM (active)

**Q.** Which results are given for `[O-][n+]1ccccc1SSc1cccc[n+]1[O-]`?
**A.** outcome [1]: inactive; AC50 [2]: 9.52 µM (active); outcome [3]: inactive; outcome [7]: inactive; outcome [5]: inactive; outcome [6]: inactive
